# About 83,000 compounds went through this panel and 20% of them were active in at least one assay; those are over-represented in the sample as a whole.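 Assay: single dose, 48 h. Readout: percent growth (0 = no net growth; negative = cell death). Active: <10.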 A number with no mark means an inactive call. Activity calls are given as the source filed them.
# How the values were obtained:
# Experiment in all cases: NCI-60 one-dose screen, 48 h (100 = growth as untreated, 0 = no growth, -100 = all killed)
# Details in all cases: 10 µM unless noted
# NCI-H23 lung = tested on: NCI-H23 lung
# NCI-H226 lung = tested on: NCI-H226 lung
# NCI-H322M lung = tested on: NCI-H322M lung
# HOP-62 NSCLC = tested on: HOP-62 NSCLC
# NCI-H460 lung = tested on: NCI-H460 lung
# HOP-92 NSCLC = tested on: HOP-92 NSCLC
# NCI-H522 lung = tested on: NCI-H522 lung
# A549/ATCC NSCLC = tested on: A549/ATCC NSCLC
# 786-0 renal = tested on: 786-0 renal
# COLO 205 colon = tested on: COLO 205 colon
Structure (SMILES),growth (NCI-H23 lung),growth (NCI-H226 lung),growth (NCI-H322M lung) [%],growth (HOP-62 NSCLC),growth (NCI-H460 lung),growth (HOP-92 NSCLC),growth (NCI-H522 lung),growth (A549/ATCC NSCLC),growth (786-0 renal),growth (COLO 205 colon)
C1=CC2=CC=C3C=CC=C4C(c5nc6c7ccccc7c7ccccc7c6[nH]5)=CC(=C1)C2C34 (stereo not given),98.1%,23.8%,90.9,68.7%,98.9%,72.9%,82.5%,89.7%,98.2%,120%
C#C[C@@]1(O)[C@@H](CO)O[C@@H](n2cc(I)c3c(N)ncnc32)[C@@H]1O,-14.5% (active),52.2%,20,-3.39% (active),-25.4% (active),-23.8% (active),-49.6% (active),-56.5% (active),-24.3% (active),-50.2% (active)
O=C(Nc1nc2ccc(C(F)(F)F)cc2s1)c1cc(Cl)ccc1O,-12% (active),5.73% (active),10.6,4.72% (active),4.41% (active),-12.3% (active),-15.1% (active),11.3%,9.95% (active),-57.3% (active)
COc1ccc2c(c1)Oc1nc(N)c(C#N)c(N)c1C2Sc1ccc(O)cc1 (stereo not given),93%,94.5%,100,94.5%,104%,92.4%,-37.8% (active),98.4%,106%,79.7%
[2H]c1cc2c(c([2H])c1F)/C(=C/c1[nH]c(C)c(C(=O)NCCN(CC)CC)c1C)C(=O)N2,43.5%,40.5%,47.7,28.9%,47.5%,26.6%,62.4%,56.5%,32.5%,38.3%
CCCCc1ccc(N=Nc2ccc(OCC[N+](C)(C)C)cc2)cc1,49.2%,51.9%,73.8,20%,32.7%,25.8%,34.4%,33.2%,71.4%,-5.3% (active)
CCCCn1c(=O)c(/C=C/C(=O)/C=C/c2cc3ccccc3n(CCCC)c2=O)cc2ccccc21,-7.39% (active),-22.8% (active),49.6,49%,5.91% (active),64.4%,5.74% (active),-0.936% (active),-63% (active),-22% (active)
CCOC(=O)C1=C(C)n2nc(CC#N)c(C#N)c2NC1c1ccc(CC)cc1 (stereo not given),85.6%,87.6%,85.6,81.7%,104%,85.9%,85.5%,96.5%,106%,97.8%
COc1ccccc1-c1ccc2nc(NC(=O)Nc3cc(C(F)(F)F)cc(C(F)(F)F)c3)sc2c1,6.38% (active),16.9%,15.3,-1.58% (active),-4.9% (active),-8.46% (active),-2.89% (active),12.7%,8.85% (active),-84.8% (active)
Nc1c(C(=O)Nc2ccccn2)sc2nc3c(cc12)C(=O)CCC3,46.1%,74.7%,43.6,40.6%,6.33% (active),87.3%,12%,18%,35.4%,7.57% (active)
C#CCN(CCCOc1ccc(Cl)cc1Cl)CCCSC(=O)CCCCCN1/C(=C\C=C2/CCCC(/C=C/C3=[N+](CCCCCC(=O)[O-])c4ccccc4C3(C)C)=C2Cl)C(C)(C)c2ccccc21,45.3%,-10.9% (active),83.7,30.7%,11.8%,13.7%,-10.3% (active),66%,25.4%,32.8%
N#Cc1ccc(N2Cc3cc(Cl)ccc3OC3=C2C(=O)N(Cc2ccccc2)C3=O)cc1,10.8%,100%,96.3,59%,34.7%,-63.8% (active),-57.2% (active),66.3%,-82.4% (active),-69.2% (active)
COc1cccc(C(=O)OCCn2nc3c4c(cccc42)C(=O)c2ccccc2-3)c1O,44.2%,79.9%,53.8,39.5%,28.2%,62.1%,24.8%,67.4%,72.3%,107%
CC(=O)c1cc2c(N)c(C(=O)Nc3ccccn3)sc2nc1C,87.3%,86.8%,73.6,88.3%,45.6%,75.2%,77%,48.7%,88.2%,40.6%
O=c1c2ccccc2oc2ccc(OCCCCCN3CCCCCC3)cc12,72%,91.4%,85.9,92.5%,78.9%,94.1%,69.9%,71.9%,78.5%,43.6%
Cc1cc(Cl)cc(CN(Cc2ccccc2)Cc2c(O)ccc3ccccc23)c1O,93.6%,104%,95.7,92.3%,104%,83.7%,83%,98%,103%,115%
CCCS(=O)(=O)Nc1ccc(F)c(C(=O)c2c[nH]c3ncc(-c4ccc(OCCCC5CCCCN5)nc4)cc23)c1F (stereo not given),80.7%,69.9%,97.8,65.5%,79.9%,4.71% (active),59.5%,83.5%,78.7%,2.52% (active)
O=[N+]([O-])c1ccc(Oc2ccc(-c3ccccc3)cc2)cc1,85.3%,76.7%,100,92.1%,92.9%,74.3%,67.5%,91.5%,84.6%,109%
CC(C)(C#N)c1cc(F)cc(C(=O)Nc2cc(Nc3ncccc3-c3ncnc4nc[nH]c34)ccc2F)c1,16.8%,41.3%,53.3,44.9%,30.5%,-0.389% (active),7.73% (active),42.1%,63%,6.56% (active)
C/C(=C\c1cnc(C)s1)[C@@H]1C[C@@H]2O[C@@H]2CCC[C@H](C)[C@H](O)[C@@H](C)C(=O)C(C)(C)[C@@H](O)CC(=O)O1,31.7%,85.3%,25.7,26.5%,14.9%,52.6%,-2.17% (active),42.3%,43.6%,-8.64% (active)
S=c1ssnc1-c1cc2ccccc2o1,84.3%,92.9%,91.8,86.7%,70%,4.61% (active),79.2%,88.2%,24.1%,83.6%
Cc1ccc(CS/C(=C\c2ccc([N+](=O)[O-])cc2)C(=O)c2ccc(F)cc2)cc1,57.2%,67%,103,83.4%,82.3%,96.2%,-5.69% (active),85%,76.9%,54.2%
N#Cc1c(-c2ccc(F)cc2)nc(N=Nc2c(O)[nH]c3ccc(Cl)cc23)nc1N1CCOCC1,37.4%,10.5%,46.9,11.6%,51.8%,-9.97% (active),53.4%,23.8%,17%,65.5%
COC(=O)c1nc(-c2ccccc2)oc1S(=O)(=O)n1nc(-c2ccccc2)cc1N,90.4%,105%,90.7,101%,100%,72.1%,44.3%,102%,87.3%,-8.05% (active)
Nc1cccc(C(=O)Nc2ccc3c(O)c(N=Nc4ccc(N=Nc5ccc(S(=O)(=O)O)cc5)cc4)c(S(=O)(=O)O)cc3c2)c1,104%,109%,94.5,96%,106%,97.7%,84.5%,97.5%,98.1%,121%
NS(=O)(=O)c1ccc(-n2ncc(NC(=O)Nc3ccc(S(=O)(=O)Nc4nccs4)cc3)c2-c2ccccc2)cc1,106%,104%,106,94.4%,108%,106%,98.4%,98.5%,95.6%,108%
Nc1c(C(=O)Nc2cccc3ccccc23)sc2nc3c(cc12)CCCCCC3,47.8%,70.6%,48.1,38.8%,11.2%,52.9%,-37.1% (active),20.1%,26.4%,-2.61% (active)

# Source: PubChem BioAssay (NCI)
